In ChEMBL document CHEMBL3433997, “St. Jude Leishmania screening dataset” (2016):

Tests used:
Format in all cases: functional
[1] = biological target: Solute carrier family 2, facilitated glucose transporter member 1 (Homo sapiens) (UniProt P11166); assay: ST_JUDE_LEISH: Cytotoxicity at 2uM final concentration against transgenic Leishmania Mexicana promastigotes LmGLUT1 that are glucose transport deficient and complemented with the human glucose transporter GLUT1. Activity is measured by DNA content using SYBR green in vitro
Solute carrier family 2, facilitated glucose transporter member 1 (Homo sapiens), sequence (P11166 whole entry): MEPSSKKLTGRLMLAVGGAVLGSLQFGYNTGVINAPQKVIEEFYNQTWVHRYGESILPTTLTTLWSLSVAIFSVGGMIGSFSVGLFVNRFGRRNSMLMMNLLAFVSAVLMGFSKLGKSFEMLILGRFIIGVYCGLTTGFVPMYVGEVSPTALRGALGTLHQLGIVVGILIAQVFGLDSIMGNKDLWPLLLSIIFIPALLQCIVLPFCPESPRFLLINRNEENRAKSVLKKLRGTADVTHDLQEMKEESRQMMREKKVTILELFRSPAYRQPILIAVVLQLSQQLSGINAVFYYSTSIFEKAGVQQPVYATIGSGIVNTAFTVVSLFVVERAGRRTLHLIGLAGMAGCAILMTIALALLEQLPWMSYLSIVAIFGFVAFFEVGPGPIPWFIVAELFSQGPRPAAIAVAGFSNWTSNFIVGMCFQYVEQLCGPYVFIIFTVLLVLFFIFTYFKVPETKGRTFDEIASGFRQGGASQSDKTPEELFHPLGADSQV

[2] = biological target: Hexose transporter 1 (Plasmodium falciparum) (UniProt O97467); assay: ST_JUDE_LEISH: Cytotoxicity at 2uM final concentration against transgenic Leishmania Mexicana promastigotes LmPfHT that are glucose transport deficient and complemented with the Plasmodium falciparum hexose transporter. Activity is measured by DNA content using SYBR green in vitro
[3] = biological target: Glucose transporter (Leishmania mexicana) (UniProt O61059); assay: ST_JUDE_LEISH: Cytotoxicity at 2uM final concentration against transgenic Leishmania Mexicana promastigotes LmGT2 that are glucose transport deficient and complemented with the L. Mexicana glucose transporter 2. Activity is measured by DNA content using SYBR green in vitro

Structure (SMILES) | inhibition [1] [%] | inhibition [2] [%] | inhibition [3] [%]
O=C(CCc1c[nH]cn1)Nc1ccc(-c2ccc(-c3nc4cc(F)ccc4[nH]3)cc2)cc1 | 1.4 | 1.73 | 1.81
CCCN(CCCN(CCCN(CCC)C(C)C)c1cc(C)nc(Nc2ccc(Cl)cc2)n1)C(C)C | 9.21 | 7.26 | 6.27
CN(C)CCN(C)Cc1ccc(-c2ccc(NS(=O)(=O)c3cccc4cccnc34)cc2)cc1 | 9.5 | 9.32 | 3.58
COc1cccc(-c2[nH]c3ccccc3c2CN2CCC(c3c(C)cccc3C)CC2)c1 | 2.03 | 2.95 | -1.74
O=C(NCCCCN1CC=C(c2ccc3c(c2OCc2ccccc2)CCCC3)CC1)c1ccc(-c2ccc(C(F)(F)F)cc2)cc1 | -1.51 | -1.29 | -2.15
COc1ccc(NC(=O)[C@H](Cc2ccccc2)Nc2cc(C)nc(NCCc3ccccc3OC)n2)cc1 | -0.03 | -1.38 | -0.97
Cc1cc(C(F)(F)F)nn1-c1ccc(NC(=O)c2ccco2)cc1 | -2.06 | -1.65 | -1.05
Nc1ncc(-c2ccc(S(=O)(=O)Nc3ccc(C(=O)N[C@@H](CCC(=O)O)C(=O)O)cc3)cc2)c(=O)[nH]1 | 4.56 | 4.19 | 4.44
O=S(=O)(NCCN1CCCC1)c1cccc(-c2cccc(CNCc3ccccc3)c2)c1 | 20 | 17.2 | 11.7
CC(C)c1ccc(CN2CCC(CNC(=O)c3cc(-c4cccc(Cl)c4)cs3)C2)cc1 (stereo not drawn) | 1.24 | 3.19 | -0.24
Fc1cccc(Cn2ncc3cc(Nc4ncnc5sc(C#Cc6ncc[nH]6)cc45)ccc32)c1 | -0.74 | 1.74 | -0.29
